Data taken from PubChem BioAssay.
The source made the active and inactive calls.

What was measured:
[1] = optical density shifts of acrAB sulA E. coli – strain DRC41, OD650, 48 h, E. coli filamentation inducer project, primary screen (AID 1152); details: higher = more signal, called active from +8 up or from −8 down;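 note: E. coli MC1000 strain DRC41 lacking acrAB efflux pump and sulA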
[2] = probe aLefty1 binding on compound microarray – biochemical, small-molecule microarray, 635/667 nm fluorescence, primary screen (AID 1153); details: higher = more signal;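 note: score merges spot fluorescence with signal-to-noise ratio from the scanned slide images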
[3] = plasmodial surface anion channel blockers, osmotic lysis – cell-based, P. falciparum Indochina, OD700, 1 h, primary screen (AID 1154); details: P. falciparum Indochina infected RBC osmotic lysis, higher = more signal, called active from +8 up or from −8 down
[4] = plasmodial surface anion channel blockers, osmotic lysis – cell-based, P. falciparum Indochina, OD700, 2 h, primary screen (AID 1155);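 note: lysis reports solute entry through the parasite surface anion channel PSAC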; details: P. falciparum Indochina infected erythrocytes, higher = more signal, called active from +8 up or from −8 down
[5] = changes in parasitized red cell lysis, either direction – P. falciparum Indochina, OD700, 3 h, PSAC antagonist project, primary screen (AID 1156); details: P. falciparum-infected erythrocytes, osmotic lysis, higher = more signal, called active from +8 up or from −8 down
[6] = plasmodial surface anion channel blockers, osmotic lysis – cell-based, P. falciparum Indochina, OD700, 18 h, primary screen (AID 1157); details: P. falciparum Indochina infected erythrocytes, osmotic lysis OD700, 18 h; higher = more signal, called active from +8 up or from −8 down
[7] = S6 kinase pathway phospho-S6 level changes – cell-based, A549, cytoblot, luminescence, serum-stimulated, primary screen (AID 1158); details: 5 h, higher = more signal;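 note: serum-stimulated A549 lung adenocarcinoma cells; signal is phosphorylated S6 detected by cytoblot immunostaining with HRP secondary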
[8] = biological target: NADPH oxidase 2 (Homo sapiens) (UniProt P04839); assay: compounds shifting NOX2 Amplex Red fluorescence – cell-based, HEK293-NOX2, PMA-stimulated, NOX inhibitor project, primary screen (AID 1159); details: 45 min, higher = more signal, called active from +8 up or from −8 down; note: test concentration not given here
Sequence of NADPH oxidase 2 (Homo sapiens) (P04839 whole entry, looked up): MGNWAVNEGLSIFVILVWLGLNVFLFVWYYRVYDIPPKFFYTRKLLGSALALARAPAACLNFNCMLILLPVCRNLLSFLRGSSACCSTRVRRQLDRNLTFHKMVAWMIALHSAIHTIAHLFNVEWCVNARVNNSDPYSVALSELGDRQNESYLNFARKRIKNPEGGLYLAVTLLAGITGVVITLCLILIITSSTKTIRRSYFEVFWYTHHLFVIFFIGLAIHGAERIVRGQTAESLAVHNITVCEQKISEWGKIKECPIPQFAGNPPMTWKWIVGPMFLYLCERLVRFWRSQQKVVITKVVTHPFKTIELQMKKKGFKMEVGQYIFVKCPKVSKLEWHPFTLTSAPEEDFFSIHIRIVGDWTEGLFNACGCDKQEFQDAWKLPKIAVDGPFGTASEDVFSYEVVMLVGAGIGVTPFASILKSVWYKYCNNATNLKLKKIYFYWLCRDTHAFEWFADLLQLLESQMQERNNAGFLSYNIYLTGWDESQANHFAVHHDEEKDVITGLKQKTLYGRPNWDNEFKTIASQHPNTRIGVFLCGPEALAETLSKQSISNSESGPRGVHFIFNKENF

[9] = biological target: NADPH oxidase 4 (Homo sapiens) (UniProt Q9NPH5); assay: compounds shifting NOX4 Amplex Red fluorescence – cell-based, HEK293-NOX4, tetracycline-induced, NOX inhibitor project, primary screen (AID 1160); details: HEK293-NOX4, Amplex Red H2O2 fluorescence, 45 min; higher = more signal, called active from +8 up or from −8 down
Sequence of NADPH oxidase 4 (Homo sapiens) (Q9NPH5 whole entry, looked up): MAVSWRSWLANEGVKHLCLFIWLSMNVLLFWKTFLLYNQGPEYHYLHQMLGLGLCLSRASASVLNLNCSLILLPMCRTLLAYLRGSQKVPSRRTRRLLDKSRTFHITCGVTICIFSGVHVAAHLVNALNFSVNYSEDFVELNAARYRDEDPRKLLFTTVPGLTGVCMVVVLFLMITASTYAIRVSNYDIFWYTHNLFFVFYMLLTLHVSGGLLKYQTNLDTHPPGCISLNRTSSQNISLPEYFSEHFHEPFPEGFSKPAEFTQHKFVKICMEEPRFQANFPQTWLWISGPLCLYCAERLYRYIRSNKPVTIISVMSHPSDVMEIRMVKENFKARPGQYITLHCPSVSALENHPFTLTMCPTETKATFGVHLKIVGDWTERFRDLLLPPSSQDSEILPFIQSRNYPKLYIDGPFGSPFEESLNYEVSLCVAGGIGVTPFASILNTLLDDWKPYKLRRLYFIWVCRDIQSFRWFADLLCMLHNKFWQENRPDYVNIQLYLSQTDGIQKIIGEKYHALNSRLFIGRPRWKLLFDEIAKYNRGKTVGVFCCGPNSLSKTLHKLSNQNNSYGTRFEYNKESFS

[10] = biological target: NADPH oxidase 5 (Homo sapiens) (UniProt Q96PH1); assay: compounds shifting NOX5 Amplex Red fluorescence – cell-based, HEK293-NOX5, NOX inhibitor project, primary screen (AID 1161); details: HEK293-NOX5, ionomycin, 45 min, higher = more signal
Sequence of NADPH oxidase 5 (Homo sapiens) (Q96PH1 whole entry, looked up): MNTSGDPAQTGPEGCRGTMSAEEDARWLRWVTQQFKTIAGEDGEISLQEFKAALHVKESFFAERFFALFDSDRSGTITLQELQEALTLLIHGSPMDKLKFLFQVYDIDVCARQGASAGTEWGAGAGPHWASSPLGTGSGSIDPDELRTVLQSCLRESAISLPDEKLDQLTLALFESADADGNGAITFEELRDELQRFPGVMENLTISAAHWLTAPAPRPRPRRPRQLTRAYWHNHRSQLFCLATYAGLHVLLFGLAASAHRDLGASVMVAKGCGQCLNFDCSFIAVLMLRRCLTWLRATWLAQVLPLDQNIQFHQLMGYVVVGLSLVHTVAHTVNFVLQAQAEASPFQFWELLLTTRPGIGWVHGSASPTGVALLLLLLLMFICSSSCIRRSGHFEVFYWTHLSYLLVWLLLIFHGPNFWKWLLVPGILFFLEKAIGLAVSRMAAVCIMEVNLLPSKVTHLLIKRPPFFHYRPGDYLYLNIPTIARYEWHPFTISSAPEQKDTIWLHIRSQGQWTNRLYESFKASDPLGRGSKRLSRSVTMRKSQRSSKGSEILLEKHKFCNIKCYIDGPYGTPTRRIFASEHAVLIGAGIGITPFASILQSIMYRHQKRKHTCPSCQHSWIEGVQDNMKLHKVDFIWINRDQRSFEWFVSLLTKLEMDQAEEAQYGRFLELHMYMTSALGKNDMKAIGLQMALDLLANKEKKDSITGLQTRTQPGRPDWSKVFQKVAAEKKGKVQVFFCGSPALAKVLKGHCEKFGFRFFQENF

| SMILES | z-score [1] | composite z-score [2] | z-score [3] | z-score [4] | z-score [5] | z-score [6] | z-score [7] | z-score [8] | z-score [9] | z-score [10] |
| --- | --- | --- | --- | --- | --- | --- | --- | --- | --- | --- |
| CN(C)CCCCCCNC(=O)[C@@H]1C[C@@H]2C(=O)N[C@@H](CCCC[N+](C)(C)C)C(=O)N2[C@@H]1c1cccc(OCCO)c1 | 1.44 (inactive) | 0.0651 | 5.12 (inactive) | -0.16 (inactive) | 1.47 (inactive) | -1.04 (inactive) | 2.66 | -0.0444 (inactive) | 0.249 (inactive) | 1.55 |
| C=CCNC(=O)[C@H]1[C@@H]2C(=O)O[C@@H](c3ccccc3)[C@@H](c3ccccc3)N2[C@@H](c2ccc(OCCO)cc2)[C@]12C(=O)Nc1ccc(C#Cc3ccc(OC)cc3)cc12 | -0.0405 (inactive) | -0.248 | 3.42 (inactive) | 2.19 (inactive) | 0.866 (inactive) | 1.4 (inactive) | -0.0157 | 0.87 (inactive) | 0.34 (inactive) | 1.43 |
| O=C1O[C@H](c2ccccc2)[C@H](c2ccccc2)N2[C@H]1[C@@H](C(=O)Nc1nc3ccccc3s1)[C@]1(C(=O)Nc3ccccc31)[C@H]2c1ccccc1OCCO | 0.185 (inactive) | 0.347 | 7.3 (inactive) | 5.1 (inactive) | -5.41 (inactive) | 1.79 (inactive) | 0.354 | 1.47 (inactive) | 0.862 (inactive) | 1.86 |
| CCCCCCc1nc(Cc2cc(OC)c(OC)c(OC)c2)c(C)c2c1[Si](C(C)C)(C(C)C)OC2 | 1.41 (inactive) | -0.0547 | 2.71 (inactive) | -0.23 (inactive) | 0.906 (inactive) | -0.471 (inactive) | 2.51 | -0.25 (inactive) | -0.588 (inactive) | -2.37 |
| C[C@]1(C(=O)O)c2ccccc2C(=O)N(Cc2cc(C(F)(F)F)cc(C(F)(F)F)c2)[C@H]1c1ccc(CO)cc1 | -0.485 (inactive) | -0.0479 | 1.8 (inactive) | 0.168 (inactive) | -0.173 (inactive) | 0.157 (inactive) | -0.0892 | 0.803 (inactive) | 0.0284 (inactive) | -0.714 |
| C=CCNC(=O)[C@H]1[C@@H]2C(=O)O[C@@H](c3ccccc3)[C@@H](c3ccccc3)N2[C@@H](c2ccc(O)cc2)[C@]12C(=O)Nc1ccccc12 | 1.58 (inactive) | -0.191 | 2.59 (inactive) | 0.301 (inactive) | -0.458 (inactive) | 0.393 (inactive) | 0.288 | 0.0548 (inactive) | -0.789 (inactive) | 1.04 |
| COCCCNC(=O)[C@@]1(Cc2ccccc2I)c2ccccc2C(=O)N(Cc2ccccc2OC)[C@H]1c1ccc(CO)cc1 | 0.567 (inactive) | -0.164 | 10.1 (active) | 1.27 (inactive) | 1.73 (inactive) | 0.576 (inactive) | -0.0483 | -1.68 (inactive) | 0.642 (inactive) | -1.19 |
| Cc1ccc(S[C@]2(C(=O)NCC(C)C)CC(=O)N(C(C)C)[C@@H]2c2ccc(CO)cc2I)cc1 | 0.746 (inactive) | 0.245 | 4.28 (inactive) | 0.965 (inactive) | 0.504 (inactive) | 0.279 (inactive) | 0.363 | 2.02 (inactive) | -0.511 (inactive) | 1.9 |
| O=C1NC(=O)C2C1C=CC(C(O)C(c1ccccc1)c1ccccc1)N2Nc1ccccn1 (stereo not given) | -0.332 (inactive) | 0.228 | 0.186 (inactive) | 0.829 (inactive) | 0.156 (inactive) | 0.853 (inactive) | -0.681 | 0.738 (inactive) | -2.13 (inactive) | -1.47 |
| O=C1NC(=O)C2C1C=CC(C(O)C1CCCCC1)N2Nc1ccccn1 (stereo not given) | -1.72 (inactive) | -0.0779 | 0.188 (inactive) | 0.567 (inactive) | -0.489 (inactive) | 0.433 (inactive) | -0.621 | -1.2 (inactive) | -3.29 (inactive) | -2.69 |
| CCCC1(C(=O)OC)C=C2C(=C(C(C)C)C(=O)C2C)CN1 (stereo not given) | -2.12 (inactive) | 0.062 | 2.85 (inactive) | 0.364 (inactive) | 0.454 (inactive) | 0.57 (inactive) | -0.598 | 0.216 (inactive) | -1.15 (inactive) | -3.15 |
| COc1ccc(-c2cc3c(c(CCc4ccccc4)n2)[Si](C(C)C)(C(C)C)O[C@H]3c2ccccc2)cn1 | 0.0534 (inactive) | -0.193 | 4.29 (inactive) | 1.36 (inactive) | -0.449 (inactive) | 0.775 (inactive) | -0.643 | 0.947 (inactive) | 0.741 (inactive) | 0.0862 |
| O=C1C[C@@](C(=O)NCC(F)(F)F)(c2ccc([N+](=O)[O-])cc2)[C@@H](c2ccc(CO)cc2I)N1CC12CC3CC(CC(C3)C1)C2 | 0.662 (inactive) | 0.383 | 22.4 (active) | 5.06 (inactive) | -0.0836 (inactive) | 0.69 (inactive) | 2.26 | 1 (inactive) | -0.564 (inactive) | 0.733 |
| COCCOC(=O)N1C(=O)[C@@]2(c3cc(C#CCNC(N)=O)ccc31)[C@H](C(=O)N1CCN(c3ncccn3)CC1)[C@H]1C(=O)O[C@H](c3ccccc3)[C@H](c3ccccc3)N1[C@@H]2c1ccc(O)cc1 | 0.03 (inactive) | -0.514 | 1.35 (inactive) | -0.136 (inactive) | 0.889 (inactive) | 0.539 (inactive) | -0.285 | 0.806 (inactive) | 0.432 (inactive) | 0.31 |
| O=C(NCCN1CCOCC1)[C@@H]1c2ccccc2C(=O)N(CC23CC4CC(CC(C4)C2)C3)[C@H]1c1ccc(CO)cc1 | 0.0865 (inactive) | 0.409 | 2.89 (inactive) | 1.09 (inactive) | 1.29 (inactive) | 0.744 (inactive) | -0.407 | -0.0458 (inactive) | -1.7 (inactive) | -1.61 |
| COc1ccc([Si](C)(C)[C@H]2[C@H](CCO)O[C@@]3(C(=O)N(Cc4ccccc4)c4ccc(NC(=O)[C@H](C)O)cc43)[C@@H]2C)cc1 | -0.0149 (inactive) | 0.013 | 10.8 (active) | 2.73 (inactive) | 0.0811 (inactive) | 1.43 (inactive) | 0.0757 | -0.699 (inactive) | 0.488 (inactive) | 1.66 |
| C=CCN1C(=O)[C@]2(O[C@H](CCO)[C@@H]([Si](C)(C)c3ccc(OC)cc3)[C@@H]2C)c2cc(N3C(=O)c4ccccc4Oc4ccccc43)ccc21 | -0.458 (inactive) | 0.568 | 6.17 (inactive) | 2.82 (inactive) | -0.512 (inactive) | 2.95 (inactive) | 0.695 | 0.0876 (inactive) | 0.945 (inactive) | -0.216 |
| CCCCC(=C=CC[C@@H](O)c1ccccc1OCCO)C[C@@H](O)c1ccccn1 | 0.142 (inactive) | -0.0192 | 11.3 (active) | 1.51 (inactive) | 1.02 (inactive) | 0.894 (inactive) | -0.261 | 1.32 (inactive) | -0.281 (inactive) | -1.41 |
| C=C(CC1([C@@H](NP(=O)(c2ccccc2)c2ccccc2)[C@H]2C[C@@H]2CCCC)CC1)c1cccc(OC)c1 | -1.57 (inactive) | 0.494 | 2.33 (inactive) | 0.451 (inactive) | 1.36 (inactive) | 0.935 (inactive) | -0.254 | -0.914 (inactive) | -1.36 (inactive) | -2.78 |
| Cc1ccc(S[C@]2(C(=O)NC(C)C)CC(=O)N(Cc3ccccc3)[C@@H]2c2ccc(CO)cc2I)cc1 | 0.214 (inactive) | 0.164 | 5.59 (inactive) | 0.654 (inactive) | 0.59 (inactive) | 0.231 (inactive) | -0.35 | 0.671 (inactive) | -0.818 (inactive) | 1.76 |
| COCCOC(=O)N1C(=O)[C@@]2(c3cc(C#CCCO)ccc31)[C@H](C(=O)N1CCN(c3ncccn3)CC1)[C@H]1C(=O)O[C@H](c3ccccc3)[C@H](c3ccccc3)N1[C@@H]2c1ccc(OCCO)cc1 | -0.862 (inactive) | 0.197 | 11.4 (active) | 3.12 (inactive) | 0.72 (inactive) | 1.39 (inactive) | -0.633 | 1.45 (inactive) | 0.709 (inactive) | 1.21 |
| CC(C)N1C(=O)[C@@]2(Cc3ccccc31)c1ccccc1C(=O)N(Cc1ccccc1)[C@H]2c1ccc(CO)cc1 | 0.882 (inactive) | -0.211 | 0.117 (inactive) | 0.945 (inactive) | 0.146 (inactive) | 0.328 (inactive) | -0.274 | -1.11 (inactive) | -0.462 (inactive) | -0.601 |
| Cc1ccc(S(=O)(=O)N2[C@@H](c3ccccc3)C(C(=O)O)=CC[C@H]2c2ccc(F)cc2)cc1 | -0.232 (inactive) | 0.214 | 2.05 (inactive) | 0.706 (inactive) | 1.1 (inactive) | 0.66 (inactive) | -0.0796 | 0.0361 (inactive) | 0.605 (inactive) | 0.953 |
| O=C(N1CCOCC1)[C@]1(CCS(=O)(=O)c2ccccc2)N=C(c2ccc(OCCCO)cc2)O[C@@H]1c1ccccc1 | 0.427 (inactive) | 0.441 | 27.2 (active) | 20 (active) | 3.43 (inactive) | 2.61 (inactive) | 0.0315 | 0.348 (inactive) | 1.72 (inactive) | 1.16 |
| CN(C)C(=O)[C@]1(CCS(=O)(=O)c2ccccc2)N=C(c2ccc(OCCCO)cc2)O[C@@H]1c1ccccc1CN=[N+]=[N-] | 0.0558 (inactive) | 0.342 | 25.5 (active) | 14.6 (active) | 1.47 (inactive) | 1.57 (inactive) | 0.131 | -0.163 (inactive) | 2.09 (inactive) | -0.658 |
